This is an account of results in PubChem BioAssay.

The viability is a read-out of living cells in per cent, often relative to untreated cells. As a reminder, the inhibition is the relative decrease from the control value, in per cent.

Assay [1] in a line: compounds altering HSF1 focus formation in cells – imaging, Selleck Cancer Library (AID 1347162; in the data active means plate-normalised HSF1 focus index below about 0.46). The conditions noted are these: human cells, HSF1 nuclear foci imaging, at 10 µM; SSMD: measured here: HSF1 foci SSMD mean; cell count: measured here: cell number; plate-normalised HSF1 focus index: stronger effect = lower value.
Assay [2] in a line: blockers of cellular phospholipid synthesis – cell-based, LOPAC library, screen 4, primary screen (AID 1347384). The conditions noted are these: animal cells, phospholipid biosynthesis inhibition screen; at 10 µM.
A short description of assay [3]: P. berghei load reduction in hepatocytes – cell-based, HepG2, luciferase luminescence, HepG2 viability, primary screen (AID 624349; in the data active means parasite load remaining mostly below about 12%, no sharp cut-off; inactive means mostly above about 10%;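 further: 100% = mean of DMSO negative control wells on the same plate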). The conditions noted are these: P. berghei liver stage in HepG2, luciferase luminescence, concentration not given here; parasite load remaining: stronger effect = lower value; viability: measured here: HepG2 viability without parasites.
Assay [4] is described as follows: compounds altering circadian rhythm period length – cell-based, LOPAC library, luminescence reporter (AID 2774).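 Further: values are relative to mean of DMSO wells on each plate.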 The conditions noted are these: circadian reporter cells, at 7 µM, actives lie on both sides.
The test system of assay [5] is Hepatitis C virus NS3 helicase. In words: blockers of NS3h binding to ssDNA – biochemical, fluorescence polarization, LOPAC1280 library, primary screen (AID 687035; in the data active means inhibition above about 37%). The conditions noted are these: Purified HCV NS3 helicase, Cy5-dT15 ssDNA binding fluorescence polarization; stronger effect = higher value; concentration not given here. In general terms: Fluorescence polarisation rises when a labelled molecule tumbles more slowly, as on binding a larger partner.

Assay [6] is described as follows: compounds altering Cy5-DNA-NS3h complex signal – biochemical, LOPAC1280, artefact control for HCV NS3 helicase inhibitor project (AID 687037). The conditions noted are these: Cy5-DNA-NS3h complex fluorescence interference counterscreen.
A short description of assay [7]: galactose survival enhancers in mitochondrial complex I cybrids – cell-based, galactose medium, ATP luminescence, primary screen (AID 1645843;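 active means z-score of at least 1.8 in each of two replicates, scored against plate mean and spread of sample wells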;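 further: positive z means more ATP and so rescue of galactose-driven cybrid death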). The conditions noted are these: complex I mutant cybrid cells, 72 h, stronger effect = higher value.
Assay [8] can be described thus: MELAS cybrid and Rieske KO viability enhancers – cell-based, MELAS cybrids, Rieske KO mouse fibroblasts, CellTiter-Glo, primary screen (AID 1508586;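 active means mean z-score across replicates of 1.96 or higher in either the MELAS or the Rieske mutant cell line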;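 further: z relative to plate mean and SD of compound and empty wells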). The conditions noted are these: low glucose.
The target in assay [9] is NAD(+) hydrolase SARM1 (Homo sapiens) (UniProt Q6SZW1). The experiment in a line: blocking NAD cleavage by SARM1 SAM-TIR – cell lysate, NAD-Glo luminescence (AID 1508614;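 active means compound whose remaining NAD level is above about 45 nM, limit read from the data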). The conditions noted are these: SAM-TIR HEK293T lysate NADase, at 1 µM, stronger effect = higher value.
Chain of NAD(+) hydrolase SARM1 (Homo sapiens) (Q6SZW1 whole entry, looked up, the tested form may be a part): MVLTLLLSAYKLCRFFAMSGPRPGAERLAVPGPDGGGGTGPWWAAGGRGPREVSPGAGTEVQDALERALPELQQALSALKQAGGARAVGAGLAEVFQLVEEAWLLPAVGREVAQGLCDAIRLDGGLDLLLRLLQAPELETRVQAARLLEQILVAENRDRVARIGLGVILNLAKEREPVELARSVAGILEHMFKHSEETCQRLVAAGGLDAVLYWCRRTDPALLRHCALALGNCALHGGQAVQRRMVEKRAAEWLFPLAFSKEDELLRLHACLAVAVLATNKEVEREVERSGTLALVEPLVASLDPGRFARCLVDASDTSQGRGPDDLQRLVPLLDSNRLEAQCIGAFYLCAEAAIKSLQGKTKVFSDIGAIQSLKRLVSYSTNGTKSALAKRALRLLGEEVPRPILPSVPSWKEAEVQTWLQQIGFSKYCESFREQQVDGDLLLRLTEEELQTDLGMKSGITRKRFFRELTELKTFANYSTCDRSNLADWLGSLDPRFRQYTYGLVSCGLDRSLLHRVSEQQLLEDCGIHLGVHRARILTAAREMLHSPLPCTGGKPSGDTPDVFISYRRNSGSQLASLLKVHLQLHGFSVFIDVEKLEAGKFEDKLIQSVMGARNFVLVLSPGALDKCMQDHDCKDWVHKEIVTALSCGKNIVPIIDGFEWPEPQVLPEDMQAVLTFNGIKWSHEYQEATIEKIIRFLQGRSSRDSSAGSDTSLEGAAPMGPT
The target in assay [10] is Mitogen-activated protein kinase 7 (Homo sapiens) (UniProt Q13164). In words: Gal4-ERK5 driven luciferase induction – cell-based, HTS, primary screen (AID 1508626;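 active means luciferase signal above three times the same-plate solvent-only control wells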;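 further: luciferase driven by Gal4-ERK5 fusion binding five Gal4 sites before minimal TATA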). The conditions noted are these: HeLa Gal4-ERK5 transactivation, 18 h, at 5 µM, stronger effect = higher value.
Chain of Mitogen-activated protein kinase 7 (Homo sapiens) (Q13164 whole entry, looked up, the tested form may be a part): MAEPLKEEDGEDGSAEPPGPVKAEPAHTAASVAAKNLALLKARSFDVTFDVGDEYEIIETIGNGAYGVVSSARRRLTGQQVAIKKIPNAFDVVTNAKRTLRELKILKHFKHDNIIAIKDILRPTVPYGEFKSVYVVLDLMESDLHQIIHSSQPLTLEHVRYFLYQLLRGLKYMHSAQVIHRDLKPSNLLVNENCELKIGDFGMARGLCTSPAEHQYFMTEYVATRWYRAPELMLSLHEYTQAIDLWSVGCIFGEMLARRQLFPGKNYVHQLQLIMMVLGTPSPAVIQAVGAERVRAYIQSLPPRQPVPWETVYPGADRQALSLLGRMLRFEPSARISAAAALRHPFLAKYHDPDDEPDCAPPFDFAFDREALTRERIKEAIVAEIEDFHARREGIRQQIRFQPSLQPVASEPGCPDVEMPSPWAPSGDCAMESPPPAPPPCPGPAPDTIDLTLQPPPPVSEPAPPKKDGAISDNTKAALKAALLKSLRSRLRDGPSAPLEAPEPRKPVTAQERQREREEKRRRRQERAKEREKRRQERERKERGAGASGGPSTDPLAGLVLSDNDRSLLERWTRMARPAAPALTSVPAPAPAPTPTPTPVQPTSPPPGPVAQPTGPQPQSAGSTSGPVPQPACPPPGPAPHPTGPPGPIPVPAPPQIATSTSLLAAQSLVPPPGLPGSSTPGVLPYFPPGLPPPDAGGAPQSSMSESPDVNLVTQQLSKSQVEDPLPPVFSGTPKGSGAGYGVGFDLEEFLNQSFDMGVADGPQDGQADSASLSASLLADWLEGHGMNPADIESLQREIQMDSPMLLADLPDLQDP
Where [11] appears, read: MELAS cybrid survival, CellTiter-Glo 48 h, stronger effect = higher value.
Where [12] appears, read: Rieske KO mouse fibroblast survival, CellTiter-Glo 72 h.

Each structure is given as a SMILES string. The source made the active and inactive calls. Unless noted, how the calls were made is not given here.

As for `COc1ccc(Cc2nn3c([C@@H](CCCc4ccccc4)[C@@H](C)O)nc(C)c3c(=O)[nH]2)cc1OC`, in [1], the SSMD turned out to be 2.11, the cell count came to 7160 and the plate-normalised HSF1 focus index is 1.12 (inactive).

With `Nc1ncnc2c1ncn2[C@@H]1O[C@H](COP(=O)(O)CP(=O)(O)OP(=O)(O)O)[C@H](O)C1O` (some centres not stated), the call in [2] was inactive.

Turning to `COCCNC(=O)COc1ccc(OCCNC[C@H](O)COc2ccccc2)cc1`, the result in [2] was inactive.

On to `c1ccc(-c2cnn3cc(-c4ccc(OCCN5CCOCC5)cc4)cnc23)cc1`, for which, in [2], the outcome was inactive.

`CCOC(=O)c1ccc(C#Cc2ccc3c(c2)CC(C)(C)CS3)nc1`: the result in assay [2] was inactive.

Turning to `CCOc1ncc(S(=O)(=O)N2CCN(CC)CC2)cc1-c1nc2c(CC)n(CCOC)nc2c(=O)[nH]1`, in assay [2], the call was inactive.

In the case of `N#C/C(=C1/Nc2ccccc2S1)c1ccnc(NCCc2cccnc2)n1`, in assay [3], the parasite load remaining is 18.8% (inactive) and the viability is 85.6%. For the same molecule, in [1], the SSMD amounted to 2.72, the cell count is 6770 and the plate-normalised HSF1 focus index is 1.16 (inactive).

As for `CO/N=C(\C(=O)N[C@@H]1C(=O)N2C(C(=O)O)=C(CSc3nc(=O)c(=O)[nH]n3C)CSC12)c1csc(N)n1` (some centres not stated), the outcome in [2] was inactive.

As to `C[N+]1(C)C2CC(OC(=O)[C@H](CO)c3ccccc3)CC1C1OC12` (some centres not stated), the molecule was called inactive in [2].

On to `Nc1cc2c(ncn2CCOCP(=O)(O)O)c(=O)[nH]1`, for which the call in assay [2] was inactive.

On to `COc1cc(C(=O)NC(=S)Nc2cccc(NC(=O)c3ccccc3)c2)cc(OC)c1OC`, for which, in assay [1], the SSMD came out at 4.07, the cell count is 6830 and the plate-normalised HSF1 focus index was 1.24 (inactive).

In the case of `N[C@H](C(=O)O)[C@H](O)c1ccc(O)c(O)c1`, the result in assay [2] was inactive.

On to `O=C1c2ccccc2-c2nc3nonc3nc21`, for which, in assay [1], the SSMD was -15, the cell count worked out at 3090 and the plate-normalised HSF1 focus index was 0.229 (active).

`NC(=NCCC[C@H](N)C(=O)O)N[N+](=O)O`: in assay [1], the SSMD was found to be 2.98, the cell count came out at 7230 and the plate-normalised HSF1 focus index is 1.18 (inactive).

As for `CC(=O)O[C@H]1CC2(C)[C@@H](C[C@@H](O)[C@H]3[C@@]4(C)CC[C@@H](O)[C@@H](C)[C@@H]4CC[C@@]32C)/C1=C(/CCC=C(C)C)C(=O)O` (some centres not stated), the call in assay [2] was inactive.

`N=c1ccn2c(n1)OC1C(O)[C@@H](CO)O[C@H]12` (some centres not stated): the outcome in assay [2] was inactive.

As for `Cc1cc(Nc2ncc3cc(-c4c(Cl)cccc4Cl)c(=O)n(C)c3n2)ccc1F`, the outcome in assay [2] was inactive.

Take `Cc1nc(C#Cc2cccnc2)cs1`: the outcome in assay [2] was inactive.

As to `CC[N+](CC)(CC)CC`, the outcome in assay [2] was inactive.

As to `O=C(O)C1=CS[C@@H]2/C(=C\c3cnc4n3CCOC4)C(=O)N12`, in assay [2], the result was inactive.

In the case of `CC(C)CC(NP(=O)(O)O[C@@H]1O[C@@H](C)[C@H](O)[C@@H](O)[C@H]1O)C(=O)NC(Cc1c[nH]c2ccccc12)C(=O)O` (some centres not stated), in [2], the molecule was called inactive.

On to `CO[C@H]1C[C@@H]2CC[C@@H](C)[C@@](O)(O2)C(=O)C(=O)N2CCCC[C@@H]2C(=O)OC([C@H](C)C[C@@H]2CC[C@@H](OC(=O)C(C)(CO)CO)[C@H](OC)C2)CC(=O)[C@H](C)/C=C(\C)[C@@H](O)[C@@H](OC)C(=O)[C@H](C)C[C@H](C)/C=C/C=C/C=C/1C` (some centres not stated), for which the result in assay [2] was inactive.

`CC1=NN(c2ccc(C(=O)O)cc2)C(=O)/C1=C\c1ccc(-c2cc(C)c(C)cc2[N+](=O)[O-])o1`: in assay [1], the SSMD is 1.04, the cell count turned out to be 6690 and the plate-normalised HSF1 focus index is 1.07 (inactive).

With `NC(=S)c1ccc[n+]([C@@H]2O[C@@H](COP(=O)(O)OP(=O)(O)OC[C@H]3O[C@@H](n4cnc5c(N)ncnc54)C(OP(=O)(O)O)[C@H]3O)C(O)C2O)c1` (some centres not stated), the outcome in assay [2] was inactive.

`C=C1/C(=C/C=C2\CCC[C@]3(C)[C@@H]([C@H](C)/C=C/[C@@H](C)C(C)C)CC[C@@H]23)C[C@@H](O)C[C@@H]1O`: in [1], the SSMD was 1.3, the cell count amounted to 6600 and the plate-normalised HSF1 focus index is 1.07 (inactive).

Take `O=C(/C=C/c1ccc(O)cc1)CC(=O)/C=C/c1ccc(O)cc1`: the call in assay [2] was inactive.

In the case of `N#CC(=C(\N)Sc1ccccc1N)/C(C#N)=C(/N)Sc1ccccc1N`, in [4], the period change is -0.02 h (inactive). Further, the inhibition in assay [5] was -1% (inactive). In assay [6], the fluorescence ratio (interference) is 1 (inactive). Further, the result in assay [2] was inactive. The z-score in assay [7] is -1.33 (inactive).

As for `CN1CCN(S(=O)(=O)c2cc(C(=O)NCCc3ccccn3)cc(-c3ccccc3)c2)CC1`, the z-score in [8] (setting [11]) is -0.308 (inactive); in assay [8] (setting [12]), -0.279; in assay [7] it was -0.695 (inactive).

Consider `CCOc1ccccc1O[C@@H](c1ccccc1)[C@H]1CNCCO1`, for which the z-score in assay [8] (setting [11]) was -0.0519 (inactive); in [8] (setting [12]), -0.0896.

For the molecule `CO[C@H]1/C=C/O[C@@]2(C)Oc3c(C)c(O)c4c(O)c(c(/C=N/N5CCN(C6CCCC6)CC5)c(O)c4c3C2=O)NC(=O)/C(C)=C\C=C\[C@H](C)[C@H](O)[C@@H](C)[C@@H](O)[C@@H](C)[C@H](OC(C)=O)[C@@H]1C`, the z-score in assay [8] (setting [11]) was 0.699 (inactive); in [8] (setting [12]), 0.251.

On to `CC(=O)OCC(=O)[C@@]1(O)CC[C@H]2[C@@H]3CCC4=CC(=O)CC[C@]4(C)C3(F)[C@@H](O)C[C@@]21C` (some centres not stated), for which the z-score was -0.171 (inactive) in assay [8] (setting [11]) and -0.231 in assay [8] (setting [12]).

For `CN(C)C(=O)N=NC(=O)N(C)C`, the inhibition in [5] was -4% (inactive). Moreover, in assay [6], the fluorescence ratio (interference) is 1 (inactive). Further, the molecule was classed as inactive in assay [2].

For the molecule `N[C@@H]1CCCCN(c2c(F)cc3c(=O)c(C(=O)O)cn(C4CC4)c3c2Cl)C1`, the results for the z-score in assay [8] (setting [11]) and in [8] (setting [12]) were 0.702 (inactive) and -0.618, respectively.

In the case of `CO/N=C(\C(=O)N[C@@H]1C(=O)N2C(C(=O)OC(C)OC(C)=O)=C(COC(N)=O)CS[C@H]12)c1ccco1` (some centres not stated), the z-score is 0.525 (inactive) in [8] (setting [11]) and 0.0681 in assay [8] (setting [12]). In [9], the remaining NAD is 10 nM (inactive).

Consider `C=CC1=C(C)c2cc3[nH]c(cc4nc(cc5[nH]c(cc1n2)c(C)c5CCC(=O)O)C(CCC(=O)O)=C4C)c(C)c3C=C`, for which the molecule was called inactive in assay [2].

Consider `CCN(CC)c1ncnc2c1ncn2[C@@H]1O[C@H](COP(=O)(O)OP(=O)(O)C(Br)(Br)P(=O)(O)O)[C@@H](O)[C@H]1O`, for which, in [2], the molecule was called inactive.

For `CC(C)NS(=O)(=O)c1cc(NC2CCCCC2)cc(C(=O)NC2Cc3ccccc3C2)c1`, the z-score is -0.22 (inactive) in assay [8] (setting [11]), -0.431 in [8] (setting [12]) and -0.045 (inactive) in assay [7].

On to `C/C=C/C1=C(C(=O)O)N2C(=O)[C@@H](NC(=O)[C@H](N)c3ccc(O)cc3)[C@H]2SC1`, for which the z-score in [8] (setting [11]) was -0.679 (inactive); in [8] (setting [12]), -1.17. The remaining NAD in assay [9] was 10 nM (inactive). In addition, in assay [10], the luciferase signal is 48 AU (inactive).

As for `C[C@H](Cc1cc2c(c(C(N)=O)c1)N(CCCO)CC2)NCCOc1ccccc1OCC(F)(F)F`, the z-score in assay [8] (setting [11]) is -0.477 (inactive); in assay [8] (setting [12]), -0.901.

Turning to `COc1ccc(CN2CC(OCc3cccnc3)CN(C(=O)C3=NN(C)C(=O)CC3)CC2=O)cc1` (configuration not stated), the z-score was -0.43 (inactive) in assay [8] (setting [11]), -0.34 in assay [8] (setting [12]) and 1.23 (inactive) in [7].

Consider `CNCC[C@@H](Oc1cccc2ccccc12)c1cccs1`, for which the z-score was -0.177 (inactive) in assay [8] (setting [11]) and 0.977 in [8] (setting [12]).

`CC(C)CC(NP(=O)(O)OC1OC(C)C(O)C(O)C1O)C(=O)NC(Cc1c[nH]c2ccccc12)C(=O)O` (configuration not stated): the values for the z-score in [8] (setting [11]) and in [8] (setting [12]) were -0.408 (inactive) and 0.685, respectively.
